The record followed here is PubChem BioAssay (NCATS).

Molecules are shown by their SMILES. Records with an inconclusive call do not appear. Calls of active or inactive are those of the source. Calls come from the whole dose curve; as a rule, active = well fitted curve in either direction with a large enough effect (not every such curve was filed as active); inconclusive = small, poorly fitted or top-dose-only effect, or another doubt; inactive = flat fitted curve, though single readings scatter.
% is set by controls: 0 for no effect and ±100 for the full control effect.

This assay has as its target Mitogen-activated protein kinase 10 (Mus musculus) (UniProt Q61831). The assay is described as follows: JNK3 AlphaScreen Assay (AID 530).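 Note: kinase came from lysate of stimulated human HepG2 cells.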 To be noted: JNK3 lysate, c-Jun phosphorylation; series mostly up to 11.4 µM; activity change, negative = inhibition: at the top concentration. The procedure, abridged: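 Biotinylated GST-cJun(1-79) served as substrate for JNK3 in HepG2 lysates stimulated with IL-1beta and TNF-alpha. ATP was 10 uM final, pH 7.6. Ser73 phosphorylation was quantified by AlphaScreen (680 nm excitation).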
(Alpha assays give light when donor and acceptor beads are brought close together.)
For `O=C(O)[C@H](Cc1ccccc1)N1C(=O)c2ccccc2C1=O`, the “activity change, negative = inhibition” value is 9.01% (inactive).
As for `COC(=O)c1cc(=O)[nH]c(=O)[nH]1`, the figure is 2.34% (inactive); as for `O=C1CCC[C@H]1C(=O)Nc1ccc2ccccc2c1`, 6.57% (inactive); as for `COCCn1c(=O)cnc2cnc(N3CCNCC3)nc21`, 0.605% [at 57.1 µM] (inactive).
As for `N[C@@H](CNO)C(=O)O`, the figure is -0.324% (inactive); as for `C[C@@H](SCc1ccccc1)C(=O)O`, 2.38% (inactive).
For the compound `C[N+](C)(C)CC(=O)N/N=C\c1c(O)ccc2ccccc12`, the “activity change, negative = inhibition” value is 1.32% (inactive).
As for `O=C(O)CCn1cnc2c(=S)nc[nH]c21`, the figure is 0.478% (inactive); as for `CCOC(=O)c1c(O)[nH]c(=O)c(CC)c1C`, -0.19% (inactive).
As for `Nc1ccc(Cc2ccc(N)c(C(=O)O)c2)cc1C(=O)O`, the figure is 2.53% (inactive); as for `O=S(=O)(c1ccccc1)N1CCN(S(=O)(=O)c2ccccc2)c2ccccc21`, 8.05% (inactive).
To `CN1[C@@H](c2ccccc2)CC(=NO)C[C@H]1c1ccccc1` belongs 2.27% (inactive); to `CC(C)[C@@H](C(=O)O)N1C(=O)c2ccccc2C1=O`, -3.22% (inactive); to `O=c1c2ccccc2c2ccccc2c(=O)n1-c1cc2c3ccccc3ccc2c2ccccc12`, 1.37% (inactive).
Regarding `O=C(O)c1cncc(C(=O)O)c1`, the “activity change, negative = inhibition” value was -0.354% (inactive).
As to `CC(C)=C[C@H]1[C@@H](COC(=O)c2cc3c(cc2Cl)OCO3)C1(C)C`, the “activity change, negative = inhibition” value was 13.3% (inactive).
To `O=C(O)CCCSc1nc2ccccc2s1` belongs 0.489% (inactive).
Regarding `O=C(O)/C(Cc1cn[nH]n1)=N\O`, the “activity change, negative = inhibition” value is 2.72% (inactive).
As for `O=C(O)C(=Cc1ccnc2ccccc12)C(=O)O`, the figure is 0.405% (inactive); as for `Cn1c(=O)c2c(ncn2CCSS(=O)(=O)O)n(C)c1=O`, 2.84% (inactive); as for `C=CCNS(=O)(=O)c1ncnc2nc[nH]c12`, 0.344% (inactive).
As for `CN1CCN(CCCNN)CC1`, the figure is 1.79% (inactive); as for `c1ccc(CN2COc3c(ccc4c5c(ccc34)CN(Cc3ccccc3)CO5)C2)cc1`, -0.511% (inactive).
To `CCCS(=O)(=O)O` belongs 5.35% (inactive).
Regarding `CC(=O)CSCc1ccccn1`, the “activity change, negative = inhibition” value is -2.81% (inactive).
As for `CC(C)[C@H](Nc1ncnc2nc[nH]c12)C(=O)O`, the figure is -2.03% (inactive); as for `Nc1nc2c(ncn2[C@H]2CC[C@@H](CO)O2)c(=O)n1C(=O)c1ccccc1`, 4.5% (inactive); as for `CC1=C(/C=C\C(=O)O)C(C)(C)CCC1`, -1.16% (inactive).
As for `C[n+]1cccc(/C=C\c2ccc3cccc(O)c3n2)c1`, the figure is -0.223% (inactive); as for `COc1ccc(Br)c2c1C[C@H](C(=O)O)CC2`, 2.01% (inactive).
As for `COC(=O)c1cc(-c2ccc3ccccc3c2)[nH]c(=O)c1C#N`, the “activity change, negative = inhibition” value was 1.35% (inactive).
As for `O=C(O)[C@H]1O[C@H]1C(=O)O`, the figure is 3.25% (inactive); as for `COc1cc(C(=O)O)c([N+](=O)[O-])c(OC)c1OC`, -0.261% (inactive).
To `C[C@H](NCCN(C)C)[C@@H]1CCC2C3CCc4cc(O)ccc4[C@H]3CCC21C` (stereo not given in full) belongs -0.744% (inactive).
To `O=C(O)/C(Cc1ccc([N+](=O)[O-])cc1)=N/O` belongs -1.25% (inactive); to `C(=N/Nc1ccccn1)/c1cccnc1`, 2.57% (inactive).
In the case of `CC1=NNC(=S)NCCCN2CCN(CCCNC(=S)NN=C(C)C=NNC(=S)NCCCN3CCN(CCCNC(=S)NN=C1)CC3)CC2`, the “activity change, negative = inhibition” value is -0.825% (inactive).
`CN(C)CCN1C(=O)CC[C@]2(C)C1=CC[C@@H]1[C@@H]2CC[C@]2(C)[C@H]1CC[C@]2(C)O`: the “activity change, negative = inhibition” value was 1.8% (inactive).
To `Nc1ccccc1N=Nc1c(S(=O)(=O)O)cc2cc(S(=O)(=O)O)cc(O)c2c1O` belongs -5.88% (inactive).
As for `N#C[C@H](C(=O)O)C(c1c(Cl)cccc1Cl)[C@H](C#N)C(=O)O`, the figure is 1.02% (inactive).
